Results as given in PubChem BioAssay.
Activity calls are given as the source filed them.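 Rule for the calls: active = normalized viability below 100% at a tested concentration; inactive = the rest.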

Experiments:
[1] = drug combination growth inhibition, ovarian cancer – cell-based, oncology-focused library, rucaparib conditional, profiling panel (AID 1508598); details: patient-derived ovarian cancer cells, CellTiter-Glo viability, 144 h, stronger effect = lower value
[2] = MELAS cybrid and Rieske KO viability enhancers – cell-based, MELAS cybrids, Rieske KO mouse fibroblasts, CellTiter-Glo, primary screen (AID 1508586); details: low glucose;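 note: z relative to plate mean and SD of compound and empty wells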
[3] = at 0.000305 µM, OCI-C5x cells, with rucaparib 10 µM, 100% = cells with rucaparib alone
[4] = at 0.000305 µM, OCI-C5x cells, without rucaparib
[5] = at 0.000305 µM, OCI-P5x cells, with rucaparib 20 µM, 100% = cells with rucaparib alone
[6] = at 0.000305 µM, OCI-P5x cells, without rucaparib
[7] = at 0.00122 µM, OCI-C5x cells, with rucaparib 10 µM, 100% = cells with rucaparib alone
[8] = at 0.00122 µM, OCI-C5x cells, without rucaparib
[9] = at 0.00122 µM, OCI-P5x cells, with rucaparib 20 µM, 100% = cells with rucaparib alone
[10] = at 0.00122 µM, OCI-P5x cells, without rucaparib
[11] = at 0.00488 µM, OCI-C5x cells, with rucaparib 10 µM, 100% = cells with rucaparib alone
[12] = at 0.00488 µM, OCI-C5x cells, without rucaparib
[13] = at 0.00488 µM, OCI-P5x cells, with rucaparib 20 µM, 100% = cells with rucaparib alone
[14] = at 0.00488 µM, OCI-P5x cells, without rucaparib
[15] = at 0.0195 µM, OCI-C5x cells, with rucaparib 10 µM, 100% = cells with rucaparib alone
[16] = at 0.0195 µM, OCI-C5x cells, without rucaparib
[17] = at 0.0195 µM, OCI-P5x cells, with rucaparib 20 µM, 100% = cells with rucaparib alone
[18] = at 0.0195 µM, OCI-P5x cells, without rucaparib
[19] = at 0.0781 µM, OCI-C5x cells, with rucaparib 10 µM, 100% = cells with rucaparib alone
[20] = at 0.0781 µM, OCI-C5x cells, without rucaparib
[21] = at 0.0781 µM, OCI-P5x cells, with rucaparib 20 µM, 100% = cells with rucaparib alone
[22] = at 0.0781 µM, OCI-P5x cells, without rucaparib
[23] = at 0.313 µM, OCI-C5x cells, with rucaparib 10 µM, 100% = cells with rucaparib alone
[24] = at 0.313 µM, OCI-C5x cells, without rucaparib
[25] = at 0.313 µM, OCI-P5x cells, with rucaparib 20 µM, 100% = cells with rucaparib alone
[26] = at 0.313 µM, OCI-P5x cells, without rucaparib
[27] = at 1.25 µM, OCI-C5x cells, with rucaparib 10 µM, 100% = cells with rucaparib alone
[28] = at 1.25 µM, OCI-C5x cells, without rucaparib
[29] = at 1.25 µM, OCI-P5x cells, with rucaparib 20 µM, 100% = cells with rucaparib alone
[30] = at 1.25 µM, OCI-P5x cells, without rucaparib
[31] = at 5 µM, OCI-C5x cells, with rucaparib 10 µM, 100% = cells with rucaparib alone
[32] = at 5 µM, OCI-C5x cells, without rucaparib
[33] = at 5 µM, OCI-P5x cells, with rucaparib 20 µM, 100% = cells with rucaparib alone
[34] = at 5 µM, OCI-P5x cells, without rucaparib

CC1(C)O[C@@H]2C[C@H]3[C@@H]4CCC5=CC(=O)C=C[C@]5(C)[C@]4(F)[C@H](O)C[C@]3(C)[C@@]2(C(=O)CO)O1
inactive: viability [1, 3] 108% | viability [1, 4] 124% | viability [1, 6] 122% | viability [1, 7] 116% | viability [1, 8] 123% | viability [1, 9] 101% | viability [1, 10] 116% | viability [1, 11] 106% | viability [1, 12] 117% | viability [1, 14] 110% | viability [1, 15] 105% | viability [1, 16] 122% | viability [1, 18] 107% | viability [1, 19] 108% | viability [1, 20] 120% | viability [1, 22] 110% | viability [1, 23] 105% | viability [1, 24] 114% | viability [1, 26] 106% | viability [1, 27] 109% | viability [1, 28] 108% | viability [1, 31] 109%
active: viability [1, 5] 97.2% | viability [1, 13] 96.8% | viability [1, 17] 92.8% | viability [1, 21] 92.1% | viability [1, 25] 90.6% | viability [1, 29] 84% | viability [1, 30] 97.8% | viability [1, 32] 99.9% | viability [1, 33] 78.5% | viability [1, 34] 90.4%

COc1cccc(-c2cc3c(n(Cc4ccccn4)c2=O)CCN(C(=O)c2csc(C)n2)C3)c1
-0.876: z-score ([2]; MELAS cybrid survival, CellTiter-Glo 48 h, stronger effect = higher value)
3.95: z-score ([2]; Rieske KO mouse fibroblast survival, CellTiter-Glo 72 h)

CC[C@]1(O)C[C@@H]2CN(CCc3c([nH]c4ccccc34)[C@@](C(=O)OC)(c3cc4c(cc3OC)N(C=O)[C@@H]3C45CCN4CC=C[C@](CC)([C@H]45)[C@H](OC(C)=O)[C@]3(O)C(=O)OC)C2)C1 (stereo partly specified)
active: viability [1, 4] 99.3% | viability [1, 5] 88.8% | viability [1, 6] 86.4% | viability [1, 8] 98.8% | viability [1, 10] 90.1% | viability [1, 14] 86.3% | viability [1, 15] 88.9% | viability [1, 16] 66.1% | viability [1, 17] 70.6% | viability [1, 18] 25.9% | viability [1, 19] 45.1% | viability [1, 20] 37.2% | viability [1, 21] 51% | viability [1, 22] 17.4% | viability [1, 23] 42.3% | viability [1, 24] 27.2% | viability [1, 25] 56.1% | viability [1, 26] 16.7% | viability [1, 27] 34.8% | viability [1, 28] 21.4% | viability [1, 29] 51% | viability [1, 30] 12.7% | viability [1, 31] 41.7% | viability [1, 32] 24.9% | viability [1, 33] 50.9% | viability [1, 34] 13.1%
inactive: viability [1, 3] 113% | viability [1, 7] 120% | viability [1, 9] 102% | viability [1, 11] 101% | viability [1, 12] 103% | viability [1, 13] 105%
